# Compound activity deposited in PubChem by National Center for Advancing Translational Sciences (NCATS).
# Shown are actives, neighbours in structure and some others; about 11% of the full set was active somewhere.
# Sfp inh = qHTS Assay for Inhibitors of Bacillus subtilis Sfp phosphopantetheinyl transferase (PPTase) | Biochemical Sfp PPTase activity, qHTS | Potency, µM, for the others: largest response in the series, negative = inhibition, usual class: inhibitors | 310,000 tested, 3.5% active | AID 1490, 2009;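 note: the enzyme is Sfp with the accession as filed and its product quenches rhodamine fluorescence; potency is the fitted concentration of half-maximal effect; 0% = enzyme reaction without inhibitor and -100% = no enzyme wells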
#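 Step 1, compound plus 15 nM Sfp-PPTase, 15 min, room temperature. Step 2, add rhodamine-CoA (5 uM) and BHQ-2-YbbR (12.5 uM). Step 3, read 525/598 nm fluorescence at 0 and 30 min.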
# Tau fibril FP = qHTS for Inhibitors of Tau Fibril Formation, Fluorescence Polarization. Microtubule-associated protein tau (Homo sapiens), P10636. K18 P301L tau heparin fibrillization, Alexa594 FP, 6 h. Potency, µM (series often up to 57.7 µM), without a hit: at the top dose activity, negative = inhibition, usual class: inhibitors. 280,000 tested, 0.39% active; note: potency is the fitted concentration of half-maximal effect; nearly all actives have a fitted effect of over 55% in size
# Target sequence (P10636 561-689 P618L limits assumed): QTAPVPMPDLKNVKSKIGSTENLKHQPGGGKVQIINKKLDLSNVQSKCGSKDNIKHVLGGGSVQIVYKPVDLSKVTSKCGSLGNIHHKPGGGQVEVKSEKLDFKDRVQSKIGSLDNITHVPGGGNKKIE
#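 Steps: dispense K18 P301L tau (15 uM plus 0.24 uM Alexa 594 tracer, final) in pH 7 sodium acetate; add compound; add heparin (20 uM final); incubate 6 hr, 37 C; add ThT (30 uM final); after 1 hr ambient, read FP.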
# G9a block = qHTS Assay for Inhibitors of Histone Lysine Methyltransferase G9a | G9a H3K9 monomethylation, AlphaScreen, 2 h | Potency, µM (titrated, usually from 102 µM), for inactives: top-dose activity, negative = inhibition, actives largely listed as inhibitors | 350,000 tested, 8.8% active | AID 504332, 2011; note: potency is the fitted concentration of half-maximal effect; nearly all actives have a fitted effect of over 75% in size
# Target sequence (Q96KQ7 913-1193 limits assumed): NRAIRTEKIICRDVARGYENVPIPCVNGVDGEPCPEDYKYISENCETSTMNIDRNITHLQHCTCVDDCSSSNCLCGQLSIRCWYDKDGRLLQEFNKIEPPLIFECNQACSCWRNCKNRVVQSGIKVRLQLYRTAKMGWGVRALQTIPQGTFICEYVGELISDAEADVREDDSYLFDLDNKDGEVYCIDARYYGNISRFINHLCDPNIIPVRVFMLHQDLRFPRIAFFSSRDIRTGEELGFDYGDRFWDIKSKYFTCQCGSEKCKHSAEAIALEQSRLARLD
#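 Methyltransferase reactions run at room temperature for 2 h (20 nM enzyme, 500 nM biotin-H3K9 peptide, 20 uM SAM) after a 15 min compound preincubation; product detected by AlphaScreen beads and anti-H3K9me1 antibody.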
# Tau fibril ThT = qHTS for Inhibitors of Tau Fibril Formation, Thioflavin T Binding; Microtubule-associated protein tau (Homo sapiens), P10636; recombinant tau K18 P301L, heparin-induced fibrillization, ThT fluorescence; Potency, µM (doses to about 57.4 µM), without a hit: at the highest dose activity, negative = inhibition, usual class: inhibitors; 270,000 tested, 2.1% active; AID 1460, 2008; note: potency is the fitted concentration of half-maximal effect; nearly all actives have a fitted effect of over 55% in size
#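 Using a mix of unlabeled (15 uM) and Alexa 594-labeled (0.24 uM) tau K18 P301L, heparin-triggered fibrillization over 6 hr at 37 C was scored by ThT fluorescence.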
# FBPA coupling cs = qHTS Assay for Inhibitors of Fructose-1,6-bisphosphate Aldolase from Giardia Lamblia: Coupling assay counterscreen. coupling enzyme system counterscreen, AmpLite Red fluorescence. activity change, negative = inhibition, % at 58.2 µM, hits read low. 290,000 tested, 0.67% active; in the data active = activity change below about -30%
#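 Coupling enzymes only (glyceraldehyde-3-phosphate) + compound, at 57.5 uM final, 10 min RT; add substrate/coupling/AmpLite Red mix, 20 min RT; fluorescence ex 525/em 598 nm. Actives flag coupling-system interference.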
# Tau fluor cs = Counterscreen qHTS for Inhibitors of Tau Fibril Formation, Fluorescence Polarization | 280,000 tested, 0.93% active | tau K18 P301L Alexa594 fluorescence, heparin fibrillization | Potency, µM (titrated, usually from 57.7 µM), for inactives: top-dose activity change, negative = decrease; note: potency is the fitted concentration of half-maximal effect; nearly all actives have a fitted effect of over 55% in size
#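 Human tau K18 P301L (15 uM unlabeled, 0.24 uM Alexa 594-labeled) in 100 mM sodium acetate pH 7 with 20 uM heparin, 6 hr at 37 C. ThT 30 uM added, 1 hr ambient; Alexa 594 FP and total fluorescence read at 555/632 nm.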
# Numbers without * were called inactive; u = inconclusive; x = no result given; [ ] = dose if it differs, or a comment. Unless noted, calls come from the whole dose curve; as a rule, active = well fitted curve in the direction sought with a large enough effect; inconclusive = small, poorly fitted or top-dose-only effect, or another doubt; inactive = no such curve, though single readings can be large; an effect the other way counts as inactive or inconclusive. Unless noted, % is set by controls: 0 for no effect and ±100 for the full control effect.
SMILES,Sfp inh,Tau fibril FP,G9a block,Tau fibril ThT,FBPA coupling cs,Tau fluor cs
C=CCOC(=O)N[C@H](/C(C(=O)OC)=C(\C)NCc1ccccc1)c1cccc(F)c1,-8.6%,-1.0%,x,1.9%,0.5,0.1%
COc1cc(/C=N/NC(=O)c2ccc([N+](=O)[O-])cc2Cl)cc(Br)c1O,1.2%,-8.6%,44.7µM*,u,-0.7,-17.7%
Cc1ccc(SCC(Cc2ccccc2)N2CCN(C)CCC2=O)cc1 (centres undefined),21.3%,x,x,x,1.1,x
Cc1ccc(C)c(N(C)C(=O)c2cn(C)c(=O)c3ccccc23)c1,x,-4.5%,4.5%[59 µM],0.0%,x,-5.1%
COC(=O)c1ccc(Nc2nc(-c3ccccc3Cl)nc3ccccc23)cc1,x,12.6µM*,2.1%[59 µM],10.7%,x,u
N=Nc1c(O)n(CC(=O)Nc2ccccc2)c2ccccc12,6.9%,x,x,x,1.3,x
O=C(c1cnc2n(c1=O)CCS2)N1CCc2ccccc21,0.9%,7.6%,-4.0%[59 µM],13.0%,-1.4,2.6%
CN1CCCc2cc(C=O)ccc21,-13.0%,u,-49.1%[59 µM],u,-3.9,-11.3%
NS(=O)(=O)c1ccc(N2C(=O)C3CC=CCC3C2=O)cc1 (centres undefined),19.5%,2.0%,u,4.1%,2.6,-0.1%
Cc1ccsc1CN1CCC(C(=O)NCc2ccccc2Cl)CC1,u,6.0%,10µM*,-6.3%,-0.3,1.2%
CCCCOC(=O)c1ccc(NC(=O)c2csnn2)cc1,x,-8.6%,-9.7%[59 µM],-1.2%,x,-5.4%
O=C(c1ccccc1[N+](=O)[O-])N1CCCC(C(=O)N2CCCCCC2)C1 (centres undefined),15.9%,x,u,x,0.4,x
Cc1ccc(S(=O)(=O)N2CCc3ccccc3C2CC(=O)O)cc1 (centres undefined),0.9%,-4.1%,79.4µM*,-3.9%,2.0,-4.7%
Brc1ccc(-c2csc(Nc3nc(-c4ccc(Br)cc4)cs3)n2)cc1,13.5%,2.1%,-45.6%,u,-0.5,8.91µM*[quencher]
Cc1nn(-c2ccccc2)c(Cl)c1/C=N/NC(=O)c1ccccc1NS(=O)(=O)c1cccs1,4.3%,11.0%,1.4%[59 µM],u,10.7,-28.4%
CCNC(=O)O/N=C1\CCCCC1c1ccc([N+](=O)[O-])cc1[N+](=O)[O-] (centres undefined),-0.6%,x,u,x,-9.3,x
Cc1ccc(NC(=O)CN2C(=O)S/C(=C/c3ccc(-c4cc(C(=O)O)ccc4C)o3)C2=O)cc1C,56.2µM*,-11.0%,3.55µM*,u,7.4,-16.1%
Cc1cccc(/C=C2\CCC(=C3SCCCS3)C2=O)c1,-15.0%,-4.9%,50.1µM*,1.41µM*,0.0,-21.8%
O=C(c1cccc(Cl)c1)N1CCN(c2ncccn2)CC1,12.5%,x,-7.8%,x,4.9,x
O=C(CCc1ccc(S(=O)(=O)N2CCOCC2)cc1)N1CCc2ccccc2C1,13.4%,-6.9%,-4.2%,-4.8%,0.7,-5.9%
Cc1cc(CNC(=O)c2ccc3c(c2)OCO3)c2ccccc2n1,1.0%,3.7%,35.5µM*,-3.0%,0.4,0.4%
CCOC(=O)c1c(C)oc2nc(C)nc(NCC3CCN(Cc4ccc(F)cc4)CC3)c12,x,-2.8%,-24.2%[59 µM],3.0%,x,4.8%
COC(=O)c1nc2ccc(N3CCOCC3)cc2c(C)c1C(=O)OC,0.8%,3.5%,u,u,-50.5*,2.0%
Cc1cccc(C)c1NC(=O)CN1C(=O)C2CC=CCC2C1=O (centres undefined),x,x,-2.1%[12.7 µM],x,x,x
Cn1cc(CN2CCCC(C(=O)Nc3ccc(-c4cccc(F)c4)cc3)C2)cn1 (centres undefined),-5.6%,x,-5.5%[0.0925 µM],x,x,x
SMILES,Sfp inh,Tau fibril FP,G9a block,Tau fibril ThT,FBPA coupling cs,Tau fluor cs
O=C(Cc1sc(Nc2ccccc2)nc1-c1ccccc1)NCc1ccccc1,u,3.3%,50.1µM*,6.2%,-6.0,2.8%
O=C(Nc1nc(-c2ccccc2)nc2ccccc12)c1ccc(F)cc1,0.5%,u,5.7%,5.0%,0.6,-5.9%
Cc1ccc(S(=O)(=O)c2nc(-c3ccco3)oc2SC(C)C)cc1,-1.6%,-7.4%,44.7µM*,u,1.0,u
COC(=O)c1sc(NC(=O)c2ccc([N+](=O)[O-])o2)c(C#N)c1C,25.1µM*,-5.0%,12.6µM*,x,16.6,-17.1%
COc1cccc(OC)c1OCCCCc1c(C)n[nH]c1C,-9.3%,-9.9%,u,1.6%,-0.6,-7.6%
O=C(CCCOc1ccc(Cl)cc1Cl)Nc1cccnc1,23.5%,1.1%,44.7µM*,-12.5%,0.3,-16.0%
CC(C)=Cc1oc2ccc([N+](=O)[O-])cc2c1N1CC(C)OC(C)C1 (centres undefined),-9.2%,-1.3%,14.1µM*,-7.3%,3.7,-11.7%
CCNC(=S)NC(=NCc1cccnc1)Nc1nc(C)cc(C)n1,25.1µM*,x,x,x,1.1,x
O=S(=O)(Nc1ccccc1N1CCCCC1)c1ccc(Cl)s1,-12.8%,-2.5%,-9.9%,-20.8%,-22.5,-29.8%
Cc1cccc(N(CC(=O)N/N=C/c2cc([N+](=O)[O-])ccc2Cl)S(C)(=O)=O)c1C,6.2%,7.7%,u,-17.2%,-59.4*,u
Cc1cccc(C(C)(C)C)c1OCCn1ccnc1,2.1%,5.7%,17.8µM*,-14.2%,-1.1,-11.5%
CC(C)(C)CN1CCNC(=O)C1CC(=O)NCCc1ccccc1F (centres undefined),-5.8%,-6.8%,x,-16.3%,-6.7,-14.9%
COc1ccccc1C(=O)NCCSCc1c(F)cccc1Cl,9.5%,x,70.8µM*,x,-2.4,x
